Screening data from PubChem BioAssay.
DT40 TDP1 no CPT – qHTS for Inhibitors of human tyrosyl-DNA phosphodiesterase 1 (TDP1): qHTS in cells in absence of CPT; AID 686978, 2013; DT40 Tdp1-/- hTDP1 cells, no CPT, ATP luminescence, 48 h; hit rate 15% among 420,000; Potency, µM (series often up to 46.2 µM), for the others: at the top dose activity change, negative = growth inhibition, usual class: inhibitors; further: nearly all actives have a fitted effect of over 55% in size
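A cellular qHTS used chicken DT40 cells lacking endogenous Tdp1 but carrying stably transfected human TDP1. Compounds were applied without camptothecin, and cell growth kinetics were judged by ATP-dependent luminescence after ≥48 hr.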
HT1080-NT tox – kills 2HG-producing HT-1080-NT fibrosarcoma cells | HT-1080-NT fibrosarcoma viability, CellTiter-Glo ATP luminescence, 48 h | Potency, µM (top dose mostly 46.1 µM), for inactives: top-dose activity, negative = less viability, hits mostly cytotoxic | hit rate 1.6% among 360,000;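 further: NT is the 2HG producing partner of a matched IDH1 knockdown line; 0% = DMSO-treated cells and -100% = media-only wells without cells; nearly all actives have a fitted effect of over 55% in size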
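Toxicity toward the 2HG-producing NT line was scored as %Activity, normalised to DMSO and no-cell wells, from CellTiter-Glo luminescence after 48 hours' treatment.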
KB-V1 MDR tox – kills drug-selected multidrug resistant KB-V1 cells. KB-V1 MDR cells viability, CellTiter-Glo, 72 h. Potency, µM (highest dose often 46.1 µM), usual class: cytotoxic. hit rate 3.4% among 400,000. AID 1347076; further: nearly all actives have a fitted effect of over 60% in size
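In this primary screen, KB-V1 cells overexpressing P-gp are incubated with library compounds (lowest to highest concentration) for 72 h at 37 degrees C before a luminescent ATP viability read.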
KB-3-1 tox – KB-3-1 parental cell cytotoxicity; KB-3-1 viability, CellTiter-Glo ATP luminescence, 72 h; Potency, µM (highest dose often 46.1 µM), most hits filed as cytotoxic; hit rate 1.4% among 400,000; further: nearly all actives have a fitted effect of over 60% in size
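Cytotoxicity measured as CellTiter-Glo luminescence after 72 h at 37 C. Compound titrations were pinned onto drug-naive KB-3-1 parental adenocarcinoma cells grown in DMEM with 10% FBS, and normalized data fitted to concentration-response curves.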
TDP1 cell CPT – DT40-hTDP1 cell growth loss with CPT; chicken DT40 Tdp1-/-;hTDP1 cells + 20 nM CPT, ATP luminescence, 48 h; Potency, µM (top dose mostly 46.2 µM), for the others: at the top dose activity change, negative = growth inhibition, actives largely listed as inhibitors; hit rate 12% among 420,000; further: nearly all actives have a fitted effect of over 55% in size
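Chicken DT40 Tdp1-/- cells complemented with human TDP1, 400 cells/well, exposed to compounds plus 20 nM camptothecin for at least 48 h at 37 C; viability read as ATP content by CellTiter-Glo luminescence.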
HT1080 IDH1KD tx – kills HT-1080 cells with IDH1 knockdown; hit rate 2% among 360,000; HT-1080 IDH1 knockdown viability, ATP luminescence, 48 h; Potency, µM (series often up to 46.1 µM), for inactives: at the highest dose activity, negative = toxicity, hits mostly cytotoxic;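 further: 0% = DMSO wells and -100% = cell-free medium wells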
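Knockdown cells (IDH1KD HT-1080) received compounds 2 h after plating at 750 cells/well and were kept 48 h at 37 °C in 5% FBS RPMI. A CellTiter-Glo luminescence read gave % activity for curve fitting.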
An asterisk follows results filed as active; i = inactive; u = inconclusive; x = no result shown; [ ] = remark or other dose. Compounds with a hit are over-represented: about 19% of the library has one in this group of screens. The call rests on the fitted dose curve; in most records, active means well fitted curve in the direction sought with a large enough effect; inconclusive means small, poorly fitted or top-dose-only effect, or another doubt; inactive means no such curve, though single readings can be large; an effect the other way counts as inactive or inconclusive. Unless noted, on the % scale 0 is the no-effect control and ±100 the full control effect; potency means the concentration at half of the fitted maximal effect.

SMILES	DT40 TDP1 no CPT	HT1080-NT tox	KB-V1 MDR tox	KB-3-1 tox	TDP1 cell CPT	HT1080 IDH1KD tx
CCN1CCCC1CNC(=O)C(=O)NC(C)c1ccccc1 (configuration not stated)	17%	10%	i	i	0%	-2%
COc1cc(C(=O)Nc2ccc3c(c2)CCN3C(C)=O)cc(OC)c1OC	2.1µM*	u	u	3.3µM*	u	2.6µM*
CC1CCC(NC(=O)c2ccc(CS(=O)(=O)Cc3ccccc3F)o2)CC1 (configuration not stated)	u	-3%	u	i	-27%	-10%
Cc1ccc(NC(=O)c2cc3c(=O)n(Cc4ccco4)ccc3nc2C)cc1C	u	x	x	x	26µM*	x
O=C(CN1CCCC1c1cccs1)Nc1cccc(S(=O)(=O)N2CCCC2)c1 (configuration not stated)	u	-3%[9.24 µM]	i	u	15µM*	-4%
CCN(CC)c1ccc2cc(-c3nc(-c4cc(OC)c(OC)c(OC)c4)no3)c(=O)oc2c1	10µM*	x	x	x	21µM*	x
O=C(Cc1ccccc1)N1CCC(c2nc(-c3ccc(F)cc3)no2)CC1	u	-4%	u	i	u	-27%
COCCCNC(=S)N/N=C/c1cccc(OC)c1O	0.65µM*	u	u	i	0.82µM*	u
COc1cccc(-n2c(=O)c3c4c(sc3n(Cc3ccccc3C#N)c2=O)CCCC4)c1	-14%	x	i	i	6%	x
CN1CCN(C(=O)C[C@@H]2C=C[C@H](NS(=O)(=O)c3cccc(F)c3)[C@@H](CO)O2)CC1	13%	16%	i	i	-14%	20%
CCOC(=O)c1c(C)[nH]c(C(=O)COC(=O)COc2ccc(OC)cc2)c1C	3%	-6%	18µM*	i	-3%	2%
COc1ccc(NC(=O)C(C)n2nc(C)c3c(C)n(-c4ccccc4)nc3c2=O)cc1Cl (configuration not stated)	u	x	i	i	-28%	x
CCCc1cc(NCc2ccccn2)n2c(nc3ccccc32)c1C#N	18µM*	-2%	u	i	u	0%
COc1ccc(C(O)Cc2nccn2C)cc1 (configuration not stated)	-16%	8%	u	i	-18%	14%
CCCCCCc1cc2cc(C(=O)OCC)c(=O)oc2cc1O	-20%	2%	i	i	-21%	-11%
CC(C)(C)NC(=O)CSc1nc2ccc(NC(=O)CSc3nnnn3Cc3ccccc3)cc2s1	10µM*	-5%	i	i	8.2µM*	16µM*
CCCn1c(NC(=O)c2ccc(C)cc2)nc2ccccc21	26µM*	-5%	u	u	u	-10%
COc1cccc(N2CCN(C(=O)C3CCN(S(=O)(=O)c4cn(C)cn4)CC3)CC2)c1	-9%	x	x	x	-2%	x
O=C(O)c1ccccc1C(=O)NCc1ccc(F)cc1	-6%	1%	i	i	-6%	10%
C(=C\c1ccccc1)/CN1CCN(C(c2nnnn2Cc2ccccc2)C2CC2)CC1 (configuration not stated)	16µM*	18µM*	u	i	16µM*	u
CCN(CC)S(=O)(=O)c1cc(NC(=O)CSc2n[nH]c(N)n2)ccc1C	1%	0%	i	i	0%	9%
CCCC1=C(C(=O)OCC)C(c2cccs2)n2ncnc2N1 (configuration not stated)	u	17%	u	i	-13%	0%
CCC(OC(=O)C1=Cc2ccccc2OC1)C(=O)NCc1ccco1 (configuration not stated)	26µM*	-5%	i	i	-28%	-5%
C=CCNC(=O)CN(Cc1ccccc1)S(=O)(=O)c1ccccc1	-10%	2%	i	i	-23%	11%
CC(=O)c1c(C)[nH]c(C(=O)OCC(=O)c2ccc(Br)cc2)c1C	18µM*	-18%	i	u	u	-11%
SMILES	DT40 TDP1 no CPT	HT1080-NT tox	KB-V1 MDR tox	KB-3-1 tox	TDP1 cell CPT	HT1080 IDH1KD tx
CCOC(=O)c1ccc(NC(=O)CCS(=O)(=O)c2ccc(Br)s2)cc1	18µM*	-2%	i	i	u	-4%
Cc1cccc(NC(=O)CSc2nnc(N)s2)c1	-16%	x	x	x	7%	x
COc1ccc2nc(SCC(=O)Nc3ccc(S(=O)(=O)N4CCCC4)cc3)c(C#N)cc2c1	u	4%	i	i	9.2µM*	u
COc1ccc(CNc2ncnc3cc(OC)c(OC)cc23)cc1OC	-5%	-3%	u	i	4%	-10%
O=C(c1ccc([N+](=O)[O-])o1)N1CCN(c2nc3ccc(F)cc3s2)CC1	23µM*	9%	i	u	21µM*	3%
COc1ccc(Cl)cc1NC(=O)c1cc2c(=O)n3ccccc3nc2s1	-13%	x	x	x	-19%	x
O=C(Nc1ncc(Cc2ccccc2Cl)s1)c1ccc2c(c1)CC(c1ccccc1)OC2=O (configuration not stated)	-28%	x	i	i	-22%	x
CN1CCN(C(=O)c2ccc3c(c2)N(Cc2ccc(C(F)(F)F)cc2)C(=O)c2ccccc2S3)CC1	21µM*	x	i	u	u	x
CC(C)CC1C(=O)N(Cc2cn(CCC3OCCCO3)nn2)CCS(=O)(=O)N1Cc1ccc(-c2ccncc2)cc1 (configuration not stated)	18µM*	0%	i	i	16µM*	1%
CSc1ccccc1OCc1cc(C(=O)N2CCc3c(Cl)cccc3C2)no1	u	-6%	i	i	23µM*	-1%
COCCNC(=O)CCn1c(=O)c2cc(OC)c(OC)cc2n(CC(=O)Nc2ccccc2OC)c1=O	-3%	x	i	i	-3%	x
Cc1ccc(OC(=O)CCNC(=O)c2ccccc2Cl)c(Br)c1	-17%	21%	i	i	-4%	4%
